# Screening results as filed in PubChem BioAssay.
# SENP7 block – SENP7 protease inhibition. inhibition, % at 5 µM. hit rate 1.5% among 330,000. recombinant SENP7, Z-RLRGG-aminoluciferin luminescence, 40 min. Q9BQF6;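 active = inhibition above about 50% at the single test dose, limit read from the data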;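 note: plate controls were DMSO with enzyme for no effect and no enzyme buffer wells for full effect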
# Target sequence (Q9BQF6 706-1050 limits assumed): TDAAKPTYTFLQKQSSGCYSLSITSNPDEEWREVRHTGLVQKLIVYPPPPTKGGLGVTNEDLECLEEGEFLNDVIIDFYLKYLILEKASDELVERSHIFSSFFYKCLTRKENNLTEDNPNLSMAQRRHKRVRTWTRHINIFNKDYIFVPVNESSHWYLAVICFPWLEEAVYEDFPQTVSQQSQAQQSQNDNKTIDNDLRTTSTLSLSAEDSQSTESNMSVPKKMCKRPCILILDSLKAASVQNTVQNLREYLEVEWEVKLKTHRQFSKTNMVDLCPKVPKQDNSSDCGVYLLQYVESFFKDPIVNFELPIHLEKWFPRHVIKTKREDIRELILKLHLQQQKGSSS
# SENP6 block – SENP6 protease inhibition; Recombinant SENP6 catalytic domain, aminoluciferin luminescence; inhibition, % at 10 µM; hit rate 1.8% among 330,000; AID 2599;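 active = inhibition above about 50% at the single tested dose, limit read from the data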;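 note: plate controls were DMSO wells with enzyme for no effect and DMSO wells lacking enzyme for full effect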
# SENP8 block-1 – blocks the human protease SENP8 | purified SENP8, Z-RLRGG-aminoluciferin cleavage, luminescence | hit rate 1.2% among 330,000 | inhibition, % at 10 µM; in the data active = inhibition above about 50%
# SENP8 block-2 – SENP8 (human) protease inhibition; Q96LD8; inhibition, % at 20 µM; recombinant SENP8, Nedd8 substrate fluorescence; AID 602440; hit rate 0.64% among 360,000; in the data active = inhibition mostly above about 40%, no sharp cut-off; inactive = mostly below about 27%
# HSP90 inh – HSP90 refolding inhibition in rabbit reticulocyte lysate; luciferase refolding luminescence, 3 h; inhibition, % at 5.6 µM; hit rate 0.91% among 290,000;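 active = inhibition above the screen-wide mean plus 3 SD, computed separately per campaign, cut at about 16% in these data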;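 note: 0% = DMSO wells and 100% = 60 µM geldanamycin wells; inhibitors lower the luminescence because luciferase stays unfolded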
# SENP8 conf-1 – confirmation of human SENP8 protease inhibitors; shares compounds with SENP7 block; Recombinant SENP8, Z-RLRGG-aminoluciferin luminescence, 60 min; inhibition, % at 12.5 µM; hit rate 40% among 6,200;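 active = mean inhibition across replicates above about 50%, limit read from the data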
# SENP6 confirm – confirmation of human SENP6 protease inhibitors; shares compounds with SENP7 block; recombinant SENP6, Z-RLRGG-aminoluciferin luminescence; inhibition, % at 12.5 µM; hit rate 58% among 6,200; AID 488915
# SENP7 conf – confirmation of human SENP7 protease inhibitors. shares compounds with SENP7 block. recombinant SENP7, Z-RLRGG-aminoluciferin luminescence, 40 min. inhibition, % at 12.5 µM. hit rate 69% among 6,200
# Casp3 select – selectivity test for SENP inhibitors: human caspase-3 inhibition. shares compounds with SENP7 block. purified caspase-3, Z-DEVD-aminoluciferin luminescence, 60 min. inhibition, % at 12.5 µM. hit rate 60% among 6,200;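 active = mean inhibition above about 50%, limit read from the data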;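 note: plate controls were enzyme with DMSO for no effect and wells without caspase-3 for full effect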
# Target sequence (P42574 28-227 limits assumed): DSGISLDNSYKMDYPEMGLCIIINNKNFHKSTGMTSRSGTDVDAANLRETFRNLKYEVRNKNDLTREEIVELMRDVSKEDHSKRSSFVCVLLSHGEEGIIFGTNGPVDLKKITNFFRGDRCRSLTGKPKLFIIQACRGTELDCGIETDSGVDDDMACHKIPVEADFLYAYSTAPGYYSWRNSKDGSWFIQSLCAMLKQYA
# SENP luc ctr – luminescence interference (SENP counter-screen). shares compounds with SENP7 block. Pre-incubated SENP8/Z-RLRGG-aminoluciferin, luciferase luminescence interference. inhibition, % at 12.5 µM. hit rate 39% among 6,200. AID 488919;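 active = mean inhibition above about 50% when retested at one dose, limit read from the data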;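 note: plate controls were DMSO wells with completed reaction for no effect and substrate without enzyme for full effect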
# SENP8 conf-2 – SENP8 (human) inhibition, single concentration confirmation; shares compounds with SENP8 block-2; purified SENP8, Nedd8-AMC/pro-Nedd8 cleavage fluorescence, 30 min; inhibition, % at 25 µM; hit rate 15% among 1,400; AID 624319; in the data active = inhibition mostly above about 39%, no sharp cut-off; inactive = mostly below about 34%
# * hit, by the source's call; . = no result given. Shown are actives, neighbours in structure and some others; about 2.8% of the full set was active somewhere.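 Rule for the calls, unless noted: active = mean inhibition above about 50% in the one-dose retest (limit read from the data); inactive = the rest.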
SMILES,SENP7 block,SENP6 block,SENP8 block-1,SENP8 block-2,HSP90 inh,SENP8 conf-2,others
COc1ccc(Br)cc1-c1nc(C)c(C(C)=O)n1O,-7,-5,-9,-25,0,.,
CN(C)c1ccc(NC(=O)Oc2ccccc2)cc1,4,75*,36,44*,1,10,SENP8 conf-1=64*;SENP6 confirm=61*;SENP7 conf=85*;Casp3 select=81*;SENP luc ctr=46
CC(C)(C)c1ccc(C(=O)NNc2cc(N3CCCCC3)nc(N3CCCCC3)n2)cc1,74*,86*,17,48*,-1,79*,SENP8 conf-1=13;SENP6 confirm=28;SENP7 conf=9;Casp3 select=2;SENP luc ctr=4
O=C(Nc1ccccc1Cl)c1ccccc1Cl,12,-8,-10,15,-3,.,
CCOc1ccccc1OCCn1ncc2ccc(OC)c(OC)c2c1=O,-2,-2,-2,-12,-1,.,
CNC(=O)COC(=O)c1ccc(-c2nc3ccccc3s2)s1,97*,97*,93*,-282,3,.,SENP8 conf-1=26;SENP6 confirm=31;SENP7 conf=51*;Casp3 select=52*;SENP luc ctr=32
O=C1C2C3C=CC(CC3)C2C(=O)N1/N=C/c1ccc(O)cc1 (stereo not given),2,-22,-6,8,-2,.,
N#CC1(CCCN2CCCCC2)c2ccccc2CCc2ccccc21,2,-11,0,41*,.,23,
Cc1c(Cl)cccc1N=Cc1ccc([N+](=O)[O-])s1,35,51*,55*,68*,0,21,SENP8 conf-1=8;SENP6 confirm=17;SENP7 conf=12;Casp3 select=0;SENP luc ctr=-1
C(#CC1CCCCC1)c1ccc2c(c1)COc1c3ccccc3nn1-2,19,37,16,-2,.,.,
Nc1nonc1-c1noc(COc2ccccc2Cl)n1,28,35,8,28,4,.,
CC(=O)Nc1nc(COc2ccc3ccccc3c2)cs1,62*,62*,37,10,-5,.,SENP8 conf-1=44;SENP6 confirm=47;SENP7 conf=81*;SENP luc ctr=37
CC(=O)Nc1ccc(NS(=O)(=O)c2cc(Cl)sc2Cl)cc1,4,-22,-2,8,3,.,
COc1ccc2nc3ccccc3nc2c1N,22,87*,53*,78*,13,14,SENP8 conf-1=-3;SENP6 confirm=37;SENP7 conf=75*;Casp3 select=73*;SENP luc ctr=47
CC(=O)OCCCNc1cc(SCc2ccco2)c2nonc2c1[N+](=O)[O-],34,63*,60*,50*,1,17,SENP8 conf-1=10;SENP6 confirm=12;SENP7 conf=-5;Casp3 select=5;SENP luc ctr=-9
O=C(CN1C(=O)C2CC=CCC2C1=O)Nc1ccc(OC(F)(F)F)cc1 (stereo not given),4,3,-3,6,.,.,
CC1=NN(c2ccc(F)cc2)C(=O)C1C(c1cccc(O)c1)c1c(C)[nH]n(-c2ccc(F)cc2)c1=O (stereo not given),58*,23,27,90*,15,52*,SENP8 conf-1=-17;SENP6 confirm=19;SENP7 conf=6;Casp3 select=-2;SENP luc ctr=-1
COc1ccc(Cc2nnc(SC)n2-c2ccc(F)cc2)cc1OC,.,.,.,18,.,.,
O=C(CS(=O)(=O)Cc1ccccc1)N1CCc2ccccc2C1,-10,6,-3,50*,1,76*,
COc1cc(C(=O)c2nccc3cc(OC)c(OC)cc23)c([N+](=O)[O-])cc1OC,90*,95*,84*,106*,13,80*,SENP8 conf-1=26;SENP6 confirm=56*;SENP7 conf=24;Casp3 select=-1;SENP luc ctr=-5
CC(C)=CCc1cc([C@@H]2COc3c(ccc4c3C=CC(C)(C)O4)C2)c(O)cc1O,4,-9,-1,48*,.,24,
O=C(O)c1cc(Cl)c(Cl)cc1C(=O)Nc1cccc2cccnc12,69*,44,11,61*,-2,9,SENP8 conf-1=-24;SENP6 confirm=-14;SENP7 conf=-3;Casp3 select=-6;SENP luc ctr=-6
Cc1ccc(/C=C2/CCc3c([nH]c4ccccc34)C2=O)cc1,68*,49,27,-167,-1,.,SENP8 conf-1=-8;SENP6 confirm=6;SENP7 conf=9;Casp3 select=13;SENP luc ctr=-6
CCC(c1nnnn1CS(=O)(=O)c1ccc(C)cc1)N1CCC(C(N)=O)CC1 (stereo not given),1,-4,-7,8,4,.,
Cc1ccc(C(=O)Nc2nc(C)c(C(=O)Nc3ccc4c(c3)CCC4)s2)cc1,42,66*,17,-115,13,.,SENP8 conf-1=38;SENP6 confirm=32;SENP7 conf=65*;Casp3 select=49;SENP luc ctr=6
SMILES,SENP7 block,SENP6 block,SENP8 block-1,SENP8 block-2,HSP90 inh,SENP8 conf-2,others
O=C(c1cccnc1)c1cccnc1,5,-25,-5,12,1,.,
O=C1C2=C(c3ccccc31)[N+](=O)[C@@H]1CCCC[C@@H]1N2[O-],57*,81*,49,74*,0,74*,SENP8 conf-1=14;SENP6 confirm=56*;SENP7 conf=25;Casp3 select=15;SENP luc ctr=5
Cc1ccc(C(=O)Nc2ccc(OCc3ccccc3)cc2)s1,5,0,-11,13,-2,.,
Cc1[nH]n(C(N)=S)c(=O)c1N=Nc1ccc(S(=O)(=O)N2CCCC2)cc1,16,41,8,22,7,.,
CN(C)c1cc(Cl)c2nonc2c1N,91*,95*,96*,89*,5,56*,SENP8 conf-1=15;SENP6 confirm=33;SENP7 conf=5;Casp3 select=-4;SENP luc ctr=-6
Cc1cc(=O)[nH]c(-n2[nH]c(C)cc2=O)n1,2,-2,-1,25,-2,.,
Cc1[nH][nH]c(=O)c1C(c1c(C)[nH][nH]c1=O)c1cn(Cc2cccc3ccccc23)c2ccccc12,24,57*,42,86*,7,85*,SENP8 conf-1=3;SENP6 confirm=38;SENP7 conf=17;Casp3 select=-1;SENP luc ctr=-4
Nc1ccc(N2CCCCC2)c2nonc12,25,90*,58*,80*,1,70*,SENP8 conf-1=30;SENP6 confirm=56*;SENP7 conf=20;Casp3 select=-3;SENP luc ctr=-3
CSc1cccc(NC(=O)COc2ccccc2)c1,-5,-1,-16,5,3,.,
O=C(Nc1nc2ccccc2s1)c1c(F)cccc1Cl,12,26,17,5,-1,.,
CCc1nnc(N/N=C/c2c(F)cccc2Cl)n1N,-4,-5,-8,17,-1,.,
O=[N+]([O-])c1ccc(C=Nc2ccc(Cl)c([N+](=O)[O-])c2)s1,21,50*,35,76*,-2,80*,SENP8 conf-1=5;SENP6 confirm=40;SENP7 conf=22;Casp3 select=4;SENP luc ctr=3
Cc1cc(N2CC(C(=O)Nc3nccs3)CC2=O)ccc1C(C)C (stereo not given),-1,-6,-3,0,-4,.,
O=C1c2ccccc2C(=O)N1CC1c2ccccc2CCN1C(=O)N1CCOCC1 (stereo not given),1,1,-1,28,-4,.,
COC(=O)C1=C(C)N(C2CCCCC2)C(=O)C1,4,1,4,42*,-2,6,
COc1ccc2c(=O)cc(-c3ccccc3)n(C)c2c1,-2,-10,-7,8,11,.,
